Calls of active or inactive are those of the source. How the source made its calls: active means hit-call score of the fitted dose curve at least 0.9, where 1 is the maximum; inactive means score below 0.9.

The text below walks through data of PubChem BioAssay (EPA / NIEHS).

Read-out in this assay: Human Leukocyte Antigen - DR isotype (HLADR), HLA-DRA (gene 3122)
In words: BSK_3C_HLADR: BioMAP Diversity Plus: 3C Assay for Human Leukocyte Antigen - DR isotype (HLADR) Biomarker Activity (AID 2283019). The settings on record: primary human endothelial cells (HUVEC); actives raise or lower the signal. How it is done:
BSK_3C is a cell-based, multiplexed-readout assay that uses umbilical vein endothelium, a human vascular primary cell, with measurements taken at 24 hours after chemical dosing in a 96-well plate.BSK_3C_HLADR is an assay component measured in the BSK_3C assay. It measures HLA-DR antibody related to regulation of gene expression using ELISA technology.Data from the assay component BSK_3C_HLADR was analyzed into 1 assay endpoint. This assay endpoint, BSK_3C_HLADR, was analyzed with bidirectional fitting relative to DMSO as the negative control and baseline of activity. Using a type of binding reporter, gain or loss-of-signal activity can be used to understand changes in the signaling as they relate to the gene HLA-DRA. Furthermore, this assay endpoint can be referred to as a primary readout, because this assay has produced multiple assay endpoints where this one serves a signaling function. To generalize the intended target to other relatable targets, this assay endpoint is annotated to the cell adhesion molecules intended target family, where the subfamily is MHC Class II.
The levels of cell surface (or secreted, indicated by the prefix "s") biomarker endpoints were measured by ELISA. Overt cytotoxicity to cells in confluent adherent cultures (all systems other than the BT system) was assessed by measuring total protein levels using sulforhodamine B (SRB) staining in parallel cultures at the time of biomarker measurements, indicated as SRB endpoints. For proliferation assays for adherent cell types, individual cell types are cultured at sub-confluence and relative cell numbers quantified by SRB staining at time points optimized for each system (48 h: 3C and CASM3C systems; 72 h: BT and HDF3CGF systems; 96 h: SAg system). SRB was performed by staining cells with 0.1% SRB after fixation with 10% TCA and reading wells at 560 nm.Viability and proliferation of PBMC (T cells) was quantified by Alamar Blue reduction for the SAg and BT systems. For PBMC viability (referred to as PBMC Cytotoxicity within the assay endpoint names), cells were plated (75,000/well in a 96-well plate) and then chemical samples added for 1 h before addition of activators, SEB and TSST-1 (20 ng/mL final concentration each). Cells were incubated for 90 h. Then, Alamar Blue (20 uL/well) (Invitrogen, Cat DAL1100) was added for 6 h, and the plates were read with a fluorescence microplate reader at 546/580 nm (excitation/emission). For PBMC proliferation, cells were plated and activated as above but incubated for only 16 h prior to addition of Alamar Blue. Plates were read after 6 h.
As to `CCCCOC(=O)COC(=O)c1ccccc1C(=O)OCCCC`, the result was inactive.

Take `OCCN(CCO)CCO`: the result was inactive.

As a reminder, the AC50 is the midpoint of the concentration-response curve, whichever way the signal moves. As to `Cc1ccccc1OP(=O)(Oc1ccccc1C)Oc1ccccc1C`, the AC50 was 6.21 µM (active).

Take `O=[N+]([O-])c1ccc(Nc2ccccc2)cc1`: the outcome was inactive.

Turning to `CCOC(=O)CC(=O)CCl`, the AC50 was 28.1 µM (active).

Turning to `Cc1cc(C)cc(C)c1`, the result was inactive.

For the compound `C[C@]12CC[C@@H](O)C[C@@H]1CC[C@@H]1[C@@H]2CC[C@]2(C)C(=O)CC[C@@H]12`, the outcome was inactive.

For the compound `CCOP(=O)(OCC)SCCSCC`, the outcome was inactive.

Regarding `COc1ccccc1N`, the result was inactive.

As for `CC(C)O.CC(C)O.OCCN(CCO)CCO.OCCN(CCO)CCO.[Ti]`, the outcome was inactive.

For `CC(C)(C)c1ccccc1O`, the outcome was inactive.

For the compound `CC1(C)[C@H](C(=O)O[C@H](C#N)c2cccc(Oc3ccccc3)c2)[C@@H]1/C=C(\Cl)C(F)(F)F`, the outcome was inactive.

Take `OCCCCO`: the result was inactive.

Consider `CC(C)(COCC1CO1)COCC1CO1` (stereo not given), for which the AC50 is 20 µM (active).

For the compound `C#CCOC(=O)/C=C(C)/C=C/CC(C)CCCC(C)C` (stereo not given), the half-maximal activity concentration (AC50) was 28.1 µM (active).

In the case of `CC(C)=CC1C(C(=O)OCc2cccc(Oc3ccccc3)c2)C1(C)C` (stereo not given), the AC50 was 20 µM (active).

Take `Clc1cccc(Cl)c1Cl`: the outcome was inactive.

As to `COCC(=O)N(c1c(C)cccc1C)[C@H](C)C(=O)OC`, the outcome was inactive.

For the compound `CCOP(=S)(OCC)SCS(=O)(=O)C(C)(C)C`, the result was inactive.

As to `CCOP(=S)(OCC)OP(=S)(OCC)OCC`, the AC50 is 30.4 µM (active).

On to `C=CC(Cl)CCl` (stereo not given), for which the outcome was inactive.

Take `CC(C)(C)c1cc([N+](=O)[O-])cc(C(C)(C)C)c1O`: the AC50 is 0.016 µM (active).

As for `CCOC(=O)CCN(SN(C)C(=O)Oc1cccc2c1OC(C)(C)C2)C(C)C`, the half-maximal activity concentration (AC50) is 14.2 µM (active).

Regarding `CCOC(=O)C(SP(=S)(OC)OC)c1ccccc1` (stereo not given), the AC50 is 31.8 µM (active).

For the compound `Cc1cc(C(C)(C)c2ccc(O)c(C)c2)ccc1O`, the AC50 is 14.7 µM (active).

With `Cc1c([N+](=O)[O-])c(C)c([N+](=O)[O-])c(C(C)(C)C)c1[N+](=O)[O-]`, the AC50 is 26.9 µM (active).

`Nc1c(Oc2ccccc2)cc(O)c2c1C(=O)c1ccccc1C2=O`: the result was inactive.

As to `OC(Cc1ccccc1Cl)(Cn1cncn1)C1(Cl)CC1` (stereo not given), the outcome was inactive.

In the case of `O=[N+]([O-])c1cccc2ccccc12`, the outcome was inactive.

In the case of `[Cl][Sn]([c]1ccccc1)([c]1ccccc1)[c]1ccccc1`, the AC50 was 0.0817 µM (active).

Regarding `CCCCN(CCCC)C(=S)[S-].CCCCN(CCCC)C(=S)[S-].[Ni+2]`, the outcome was inactive.

As for `O=C(N[C@H]1CN2CCC1CC2)c1ccc2c(c1)OCCO2`, the result was inactive.

Turning to `Cc1ccc(OP(=O)(Oc2ccc(C)cc2C)Oc2ccc(C)cc2C)c(C)c1`, the AC50 was 20 µM (active).

On to `CCOP(=O)(OCC)OC(=CCl)c1ccc(Cl)cc1Cl`, for which the AC50 is 32.7 µM (active).

Consider `Cc1cccc(OP(=O)(Oc2cccc(C)c2)Oc2cccc(C)c2)c1`, for which the outcome was inactive.

As for `O=C(Cc1ccccc1)OCCc1ccccc1`, the result was inactive.

As to `c1ccc2sc(SNC3CCCCC3)nc2c1`, the AC50 is 29.3 µM (active).

Consider `O=C(O)C1(c2ccc3c(c2)OC[C@H](Cc2ccc(-c4ccccc4)cc2)[C@H]3O)CCCC1`, for which the AC50 is 20 µM (active).

Take `N#Cc1cccnc1`: the result was inactive.

Regarding `Cc1cc(Cl)ccc1OC(C)C(=O)O` (stereo not given), the outcome was inactive.
